Test [1] concerns the target Ubiquitin carboxyl-terminal hydrolase 1 (Homo sapiens) (UniProt O94782). The experiment in a line: Inhibitors of USP1/UAF1: Pilot qHTS (AID 504865). Note: nearly all actives have a fitted effect of over 35% in size. Note: potency is the fitted concentration of half-maximal effect. A digest of the protocol:
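Enzyme-free wells gave the negative control, while test wells held 1nM USP1/UAF1 preincubated with compound for 15 min at room temperature. Ub-Rho at 150nM final started the reaction, and fluorescence at 480/540 nm was recorded kinetically.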

Test [2] can be described thus: qHTS profiling for inhibitors of Plasmodium falciparum proliferation (AID 504749).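 For activity, negative = inhibition: 0% = DMSO vehicle and full inhibition = artemisinin control.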 For all read-outs here: nearly all actives have a fitted effect of over 60% in size. Note: potency is the fitted concentration of half-maximal effect. The conditions noted are these: P. falciparum in erythrocytes, SYBR Green DNA, 72 h; for activity, negative = inhibition: at 28.7 µM (top of the series). Put shortly:
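Readout was DNA-dye fluorescence from lysed cultures, ex 485/em 535 nm. Parasitized red cells had grown 72 h with compound; data scaled between 0.29 uM artemisinin and DMSO wells and corrected using vehicle-only plates.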
Background: Quantitative high-throughput screening tests each substance at several concentrations.

Test [3] is described as follows: Cell Viability - NIH 3T3 (AID 541).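 Note: cells exposed to compound for 40 hours; plate controls were DMSO alone for no effect and tamoxifen positive control for full effect; nearly all actives have a fitted effect of over 25% in size.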 The conditions noted are these: NIH 3T3 cell viability, qHTS; activity change, negative = cytotoxicity: at 92.2 µM (top of the series). Put shortly: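 AC50 values reflect concentration-dependent loss of intracellular ATP in NIH 3T3 cells after 40 hr treatment in complete culture medium, quantified by luciferase-based luminescence.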

Test [4] can be described thus: MultiTox-Fluor Cytotoxicity Assay - LYMP1-003 - Live Cells (AID 962).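 Note: cells exposed to compound for 16 hours at 37 °C; 0% = DMSO only and full loss = 92 µM tetraoctylammonium bromide; cytotoxic hits lower the live-cell protease signal.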 Put shortly: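 Cells plated at 2500 per well and incubated 5 hr; compounds added and incubated 16 hr at 37 C; MultiTox-Fluor reagent added for 60 min at room temperature; fluorescence of liberated AFC measured at 405/510 nm.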
A short description of test [5]: Cell Viability - LYMP2-004 (AID 966).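 Note: plate controls were DMSO only for no effect and tetraoctylammonium bromide control for full effect; nearly all actives have a fitted effect of over 65% in size.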 A digest of the protocol:
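Acute toxicity is scored as a concentration-dependent drop in intracellular ATP, quantified by luciferase luminescence, in human lymphoblastoid cells exposed to compound for 24 hr. AC50 derives from Hill-equation modelling.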

Test [6] is described as follows: Cell Viability - LYMP2-024 (AID 988).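 Note: plate controls were DMSO only for no effect and 92 µM tetraoctylammonium bromide for full effect; nearly all actives have a fitted effect of over 60% in size.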 Put shortly:
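Acute toxicity is measured as concentration-dependent loss of intracellular ATP in a human lymphoblastoid line treated 24 hours at 37 C. Luciferase luminescence quantifies ATP; AC50 values come from standard Hill-equation modelling.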

In test [7] the target is Estrogen receptor (Homo sapiens) (UniProt P03372). The experiment in a line: qHTS assay for small molecule antagonists of estrogen receptor alpha signaling (AID 588513; active = well fitted curve in the direction sought with a large enough effect in the signal ratio, with a control signal flat, not every such curve was filed as active; the % refers to the signal ratio; note: % is set by controls: 0 for no effect and ±100 for the full control effect). A digest of the protocol:
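Antagonist-mode qHTS in ER-alpha-UAS-bla HEK 293 cells: compound titration, 0.5nM estradiol for 18 h, CCF4 fluorescence, Hill-derived IC50.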

For test [8] the target is unchanged. The experiment in a line: qHTS assay for small molecule agonists of estrogen receptor alpha signaling (AID 588514; calls by dose curve;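 note: 0% = vehicle only and 100% = reference agonist; nearly all actives have a fitted effect of over 70% in size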). Put shortly:
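Reporter-gene assay. […] controls beta-lactamase in HEK 293 GripTite cells; after 18 hrs with compound, CCF4 substrate is added for 2 hrs and fluorescence is read.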

For test [9], the target named is Peroxisome proliferator-activated receptor delta (Homo sapiens) (UniProt Q03181). Briefly: qHTS assay for small molecule agonists of peroxisome proliferator-activated receptor delta signaling (AID 588534; calls by dose curve;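 note: 0% = DMSO basal wells and 100% = positive control agonist at 10 µM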). A digest of the protocol:
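Reporter cells were plated and held 5 hrs at 37 C before compounds were added. After 18 hrs at 37 C, CCF4 dye was loaded for 2 hrs at RT and fluorescence measured.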

Test [10] can be described thus: qHTS assay for small molecule antagonists of peroxisome proliferator-activated receptor delta signaling (AID 588535; active = well fitted inhibition curve with a large enough effect in the signal ratio, with a control signal flat, not every such curve was filed as active; the % refers to the signal ratio;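 for max response: cells co-treated with a PPAR-delta agonist as stimulator during compound exposure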). The conditions noted are these: HEK293T PPARd-UAS-bla, beta-lactamase FRET ratio, 18 h; 460 nm channel. A digest of the protocol:
(§1)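 Cells were seeded at 4000 per well in assay medium containing 2% charcoal/dextran FBS and held 5 hrs at 37 C. Compounds were then added for 18 hrs. CCF4 substrate was applied for 2 hrs at room temperature before fluorescence reading.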

For test [11], the target named is Peroxisome proliferator-activated receptor delta (Homo sapiens) (UniProt Q03181). The test is described as above. Put shortly:
as §1

Test [12] in a line: qHTS assay for small molecule activators of the nuclear factor-kappa B (NF-kB) signaling pathway (AID 651749; active = well fitted activation curve with a large enough effect in the signal ratio; the % refers to the signal ratio; note: % of control where 0% means no effect). The following applies: NF-kB-bla ME-180 cells, beta-lactamase FRET ratio, 16 h; stronger effect = higher value. Put shortly: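 Incubation lasted 16 hr at 37C in 5% CO2 after 23 nL compound addition to ME-180 NF-kB-bla cells. Activation appears as beta-lactamase-mediated FRET loss.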

The nature of test [13]: qHTS assay for small molecule disruptors of the mitochondrial membrane potential - 1 hr assay (AID 651754; calls by dose curve; note: % is set by controls: 0 for no effect and ±100 for the full control effect; nearly all actives have a fitted effect of over 35% in size). A digest of the protocol:
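Steps: seed HepG2 cells and let attach overnight; pin-transfer compound or vehicle; incubate 1 hr at 37C; add Mito-MPS dye for 30 min; read two-channel fluorescence for monomer and aggregate forms.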

Test [14] can be described thus: qHTS assay for small molecule disruptors of the mitochondrial membrane potential - 5 hr assay (AID 651755; calls by dose curve; note: % is set by controls: 0 for no effect and ±100 for the full control effect; nearly all actives have a fitted effect of over 40% in size). Put shortly: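 HepG2 cells (2,000/well), attached overnight, exposed to compound 5 hr at 37C, then Mito-MPS dye 30 min. Fluorescence read for monomers (490/535 nm) and aggregates (540/590 nm).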
Test [15] in a line: qHTS assay for environmental chemicals that activate the Aryl hydrocarbon Receptor (AhR) signaling pathway (AID 651777). Note: % of control where 0% means no effect; nearly all actives have a fitted effect of over 15% in size. The conditions noted are these: 1A2-DRE human hepatoma cells, luciferase, 24 h; activation: stronger effect = higher value. A digest of the protocol:
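Luminescence (One-Glo, 30 min, room temperature) reports AhR-driven luciferase in stably transfected human hepatoma cells bearing DRE and CYP1A2 promoter. Cells (1,200/well) were treated with compound for 24 hr at 37 C in qHTS format.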

Test [16] can be described thus: Cell Viability - LYMP2-009 (AID 968).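 Note: cells exposed to compound for 24 h at 37 °C; 0% = DMSO alone and the full-kill end = tetraoctylammonium bromide at 92 µM; nearly all actives have a fitted effect of over 55% in size.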
The nature of test [17]: Cell Viability - LYMP2-021 (AID 974).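 Note: compound exposure lasts 24 hours at 37 °C; % is set by controls: 0 for no effect and ±100 for the full control effect; nearly all actives have a fitted effect of over 55% in size.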 A digest of the protocol:
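Concentration-response cytotoxicity in a human lymphoblastoid line: 24 hr treatment at 37 C in complete culture medium, tetraoctylammonium bromide as positive control, luminescent ATP quantitation as viability measure.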

The nature of test [18]: Cell Viability - LYMP2-014 (AID 983).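 Note: cells exposed to compound for 24 h at 37 °C; plate controls were DMSO only for no effect and 92 µM tetraoctylammonium bromide for full effect; nearly all actives have a fitted effect of over 50% in size.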 A digest of the protocol:
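Decrease in intracellular ATP after 24 hr treatment at 37 C, measured by luciferase luminescence, indicated cytotoxicity. Concentration-response data were fitted with the standard Hill equation to give AC50.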

Test [19] in a line: Cell Viability - LYMP2-007 (AID 979).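 Note: cells exposed to compound for 24 h before reading; 0% = DMSO only and the negative end = 92 µM tetraoctylammonium bromide; nearly all actives have a fitted effect of over 60% in size.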 A digest of the protocol:
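Acute toxicity is scored as a concentration-dependent fall in intracellular ATP in human lymphoblastoid cells treated 24 hr at 37 C, measured by luciferase luminescence; Hill-equation modelling yields AC50.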

Test [20] has as its target Peroxisome proliferator-activated receptor gamma (Homo sapiens) (UniProt P37231). The experiment in a line: qHTS assay for small molecule antagonists of peroxisome proliferator-activated receptor gamma signaling (AID 588537; active = well fitted inhibition curve with a large enough effect in the signal ratio, with a control signal flat, not every such curve was filed as active; the % refers to the signal ratio;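 note: reporter cells co-stimulated with 50 nM rosiglitazone agonist during compound treatment; % of control where 0% means no effect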). Put shortly: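 Step one: plate 3000 HEK293 UAS-bla cells per well in medium with 1% stripped serum and hold 6-6.5 h at 37 C. Step two: add compound and 50 nM agonist for 16 h. Step three: CCF4 loading, fluorescence read.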

These results are taken from PubChem BioAssay (NCATS).

Each structure is given as a SMILES string. Where “and” joins values, the source holds several entries; their conditions need not be identical. Equal values may be shown once. Inconclusive results are not listed. Calls of active or inactive are those of the source. Unless noted, calls come from the whole dose curve; as a rule, active = well fitted curve in the direction sought with a large enough effect; inconclusive = small, poorly fitted or top-dose-only effect, or another doubt; inactive = no such curve, though single readings can be large; an effect the other way counts as inactive or inconclusive.

Peroxisome proliferator-activated receptor gamma (Homo sapiens), sequence (P37231 whole entry, looked up): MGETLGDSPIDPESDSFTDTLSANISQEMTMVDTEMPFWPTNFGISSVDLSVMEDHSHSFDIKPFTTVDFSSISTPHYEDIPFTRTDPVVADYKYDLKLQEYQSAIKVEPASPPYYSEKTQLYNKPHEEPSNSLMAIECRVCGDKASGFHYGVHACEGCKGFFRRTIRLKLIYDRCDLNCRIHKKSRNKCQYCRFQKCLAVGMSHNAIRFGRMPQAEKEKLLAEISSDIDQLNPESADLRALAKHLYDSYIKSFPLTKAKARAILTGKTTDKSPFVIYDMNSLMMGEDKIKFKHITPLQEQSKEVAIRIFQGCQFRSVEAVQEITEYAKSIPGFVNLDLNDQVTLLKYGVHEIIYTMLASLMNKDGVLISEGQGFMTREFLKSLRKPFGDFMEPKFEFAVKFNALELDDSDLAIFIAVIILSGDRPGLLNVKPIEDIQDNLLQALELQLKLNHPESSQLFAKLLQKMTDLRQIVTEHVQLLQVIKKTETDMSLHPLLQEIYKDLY
Ubiquitin carboxyl-terminal hydrolase 1 (Homo sapiens), sequence (O94782 whole entry, looked up): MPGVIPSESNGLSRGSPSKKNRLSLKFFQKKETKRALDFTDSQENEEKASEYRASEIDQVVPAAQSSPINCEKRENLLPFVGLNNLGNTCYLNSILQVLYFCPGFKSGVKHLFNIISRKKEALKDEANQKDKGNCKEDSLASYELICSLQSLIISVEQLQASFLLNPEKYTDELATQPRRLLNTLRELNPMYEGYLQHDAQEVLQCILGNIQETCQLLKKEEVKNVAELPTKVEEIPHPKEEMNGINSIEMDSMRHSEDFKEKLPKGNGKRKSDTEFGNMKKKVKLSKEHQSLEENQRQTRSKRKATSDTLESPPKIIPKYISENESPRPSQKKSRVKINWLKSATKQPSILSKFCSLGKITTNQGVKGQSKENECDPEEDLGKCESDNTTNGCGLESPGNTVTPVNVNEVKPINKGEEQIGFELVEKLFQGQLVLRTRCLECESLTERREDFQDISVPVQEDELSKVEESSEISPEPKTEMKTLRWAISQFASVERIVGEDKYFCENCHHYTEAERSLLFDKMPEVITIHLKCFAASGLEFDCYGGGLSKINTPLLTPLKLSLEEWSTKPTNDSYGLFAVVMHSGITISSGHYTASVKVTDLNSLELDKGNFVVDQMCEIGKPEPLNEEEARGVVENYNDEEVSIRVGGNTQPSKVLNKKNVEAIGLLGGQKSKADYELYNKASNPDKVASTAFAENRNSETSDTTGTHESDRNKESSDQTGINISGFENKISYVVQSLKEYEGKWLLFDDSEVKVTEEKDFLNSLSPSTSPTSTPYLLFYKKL
Peroxisome proliferator-activated receptor delta (Homo sapiens), sequence (Q03181 whole entry, looked up): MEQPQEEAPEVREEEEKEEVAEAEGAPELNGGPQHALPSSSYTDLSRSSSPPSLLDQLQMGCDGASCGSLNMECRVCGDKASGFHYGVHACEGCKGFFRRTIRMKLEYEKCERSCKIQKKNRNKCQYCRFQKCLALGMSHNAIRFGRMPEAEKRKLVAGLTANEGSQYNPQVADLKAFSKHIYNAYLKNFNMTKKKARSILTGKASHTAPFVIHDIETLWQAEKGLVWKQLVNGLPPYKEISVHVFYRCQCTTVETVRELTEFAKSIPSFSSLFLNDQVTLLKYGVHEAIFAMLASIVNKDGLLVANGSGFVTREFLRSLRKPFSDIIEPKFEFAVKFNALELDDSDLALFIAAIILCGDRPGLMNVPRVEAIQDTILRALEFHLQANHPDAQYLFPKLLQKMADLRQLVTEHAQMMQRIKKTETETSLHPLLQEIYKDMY
Estrogen receptor (Homo sapiens), sequence (P03372 whole entry, looked up): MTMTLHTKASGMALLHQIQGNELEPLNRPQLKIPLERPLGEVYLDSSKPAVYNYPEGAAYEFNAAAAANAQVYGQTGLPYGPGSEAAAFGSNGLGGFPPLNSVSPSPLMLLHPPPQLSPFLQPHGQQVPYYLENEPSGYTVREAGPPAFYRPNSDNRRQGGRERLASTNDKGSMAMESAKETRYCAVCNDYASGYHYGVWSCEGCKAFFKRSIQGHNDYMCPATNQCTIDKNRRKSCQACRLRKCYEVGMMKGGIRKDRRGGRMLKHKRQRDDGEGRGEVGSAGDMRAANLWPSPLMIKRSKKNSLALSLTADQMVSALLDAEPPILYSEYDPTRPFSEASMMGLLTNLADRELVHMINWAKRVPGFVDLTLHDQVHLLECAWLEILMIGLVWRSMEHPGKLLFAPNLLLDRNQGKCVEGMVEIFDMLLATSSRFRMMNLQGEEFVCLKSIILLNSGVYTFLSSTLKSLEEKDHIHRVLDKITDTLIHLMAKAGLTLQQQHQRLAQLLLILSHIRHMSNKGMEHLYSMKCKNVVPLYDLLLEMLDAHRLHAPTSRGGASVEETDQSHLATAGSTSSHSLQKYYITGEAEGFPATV

As to `O=C1C[C@@H]2OCC=C3CN4CC[C@]56c7ccccc7N1[C@@H]5[C@@H]2[C@H]3C[C@H]46` (tested in a mixture with another compound), in test [1], the Potency result was “inactive”. In addition, the activity, negative = inhibition in test [2] (parasite line A) is -29.7% (inactive); in test [2] (parasite line B) it was -15.1% (inactive).

Turning to `C=C[C@@H]1CN2CC[C@H]1C[C@H]2[C@H](O)c1ccnc2ccccc12`, in [1], the Potency result is “inactive”. The Potency in [2] (parasite line A) is 0.0891 µM (active); in [2] (parasite line B), 0.1 µM (active).

For the compound `ClC(Cl)c1ccccc1`, the Potency entry in test [3], in test [5], in [6], in test [7], in [8] and in test [13] was “inactive” throughout. Moreover, the Potency entry in test [14] is “inactive”. The compound was called inactive in [4], in [9] and in test [11]. Moreover, in test [10], the max response is 17.7%. Also, the activation was -0.312% (inactive) in [12] and -2.06% (inactive) in [15].

As to `C=CCOCC1CO1` (centres undefined), the Potency result in test [3], in test [16], in test [17], in test [18], in test [6] and in test [7] was “inactive” throughout. In test [8], the Potency result is “inactive”. Further, the activation in test [15] is -0.262% (inactive).

Take `CC(=O)c1c(O)c(C)c(O)c(Cc2c(O)c3c(c(C(=O)/C=C\c4ccccc4)c2O)OC(C)(C)C=C3)c1O`: the Potency in test [1] is 79.4 µM (active).

On to `CC[C@@H]1CN2CCc3cc(OC)c(OC)cc3[C@H]2C[C@@H]1C[C@@H]1NCCc2cc(O)c(OC)cc21`, for which the Potency result in [1] was “inactive”.

Consider `O=[N+]([O-])c1cc(Cl)c(Cl)cc1Cl`, for which the compound was classed as inactive in [4], in test [9] and in test [11]. In addition, the Potency result in test [5], in [16], in test [17], in [19], in [18] and in test [6] was “inactive” throughout. The Potency result in test [7], in test [8], in test [20], in [13] and in test [14] was “inactive” throughout. Besides, in test [10], the max response is 5.75%. Also, the activation in test [15] is -0.111% (inactive).

In the case of `NC1CCC(CC2CCC(N)CC2)CC1` (centres undefined), the call in [4], in test [9] and in test [11] was inactive. The Potency entry in test [16], in test [17], in test [19], in test [18], in [6] and in test [7] was “inactive” in each case. The Potency entry in test [8], in test [20], in [13] and in test [14] was “inactive” in each case. Moreover, the max response in test [10] is -9.87%. Also, the activation in test [12] was -0.779% (inactive) and -0.659% (inactive); in test [15], -0.669% (inactive) and 0.679% (inactive).

In the case of `O=C(O)CCl`, the Potency result in test [3], in test [5], in test [16], in [19], in test [18] and in test [6] was “inactive” each time. Moreover, the Potency result in test [20], in [13] and in test [14] was “inactive” throughout.

`Cc1ccc(N=C=O)cc1N=C=O`: the Potency entry in test [3], in [5], in test [16], in test [17], in [19] and in [18] was “inactive” in each case. Also, the Potency result in test [20] was “inactive”. Besides, the compound was classed as inactive in [4]. The activation in [12] was 0.173% (inactive) and 0.839% (inactive).
